# Data published in publication PMC7862700, “An all-to-all approach to the identification of sequence-specific readers for epigenetic DNA modifications on cytosine”.
# Assays:
# Assay in all cases: DAPPL (digital affinity profiling via proximity ligation, sequencing); 10 mM Tris-HCl pH 7.5, 50 mM NaCl, 1 mM DTT, 4% glycerol, room temperature, 30 min; GST-TFs on glutathione beads, 16-mer random dsDNA library, 0.1% formaldehyde crosslink after washing; high values mean tight binding
# FEV = biological target: T1, FEV (Homo sapiens, UniProt Q99581 1-238); conditions: protein: recombinant; tags: N-terminal GST; dsDNA, one strand shown
# T1 sequence: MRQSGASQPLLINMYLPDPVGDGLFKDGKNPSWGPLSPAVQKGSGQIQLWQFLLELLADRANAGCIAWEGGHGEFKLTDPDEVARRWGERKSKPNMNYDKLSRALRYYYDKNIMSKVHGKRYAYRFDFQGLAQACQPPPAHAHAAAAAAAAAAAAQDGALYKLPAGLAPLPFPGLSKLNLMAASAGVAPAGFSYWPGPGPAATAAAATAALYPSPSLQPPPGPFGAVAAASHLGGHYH
# Outline: (§1)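 A tag-only sample was pooled with DNA-barcoded human transcription factors that had been expressed in yeast as GST fusions and captured on glutathione beads. The pools were incubated for 30 min at room temperature with 200 nmole of a random double-stranded 16-mer DNA library in Tris/NaCl/DTT/glycerol buffer, then washed, crosslinked with 0.1% formaldehyde, proximity-ligated (BsaI/T4 ligase, 1 h, 37 °C), PCR-amplified and sequenced on an Illumina NextSeq500. Binding signal is each hexamer's read frequency for a factor divided by its frequency for the tag-only sample.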
# ETV5 = ETV5 (Homo sapiens, UniProt P41161 1-510); conditions: protein: recombinant; tags: N-terminal GST; dsDNA, one strand shown
# Outline: as §1
# HSF1 = HSF1 (Homo sapiens, UniProt Q00613 1-529); conditions: protein: recombinant; tags: N-terminal GST; chain copies: 3; dsDNA, one strand shown
# Outline: as §1
# ELK4 = biological target: T2, ELK4 (Homo sapiens, UniProt P28324-2 1-405); conditions: protein: recombinant; tags: N-terminal GST; dsDNA, one strand shown
# T2 sequence: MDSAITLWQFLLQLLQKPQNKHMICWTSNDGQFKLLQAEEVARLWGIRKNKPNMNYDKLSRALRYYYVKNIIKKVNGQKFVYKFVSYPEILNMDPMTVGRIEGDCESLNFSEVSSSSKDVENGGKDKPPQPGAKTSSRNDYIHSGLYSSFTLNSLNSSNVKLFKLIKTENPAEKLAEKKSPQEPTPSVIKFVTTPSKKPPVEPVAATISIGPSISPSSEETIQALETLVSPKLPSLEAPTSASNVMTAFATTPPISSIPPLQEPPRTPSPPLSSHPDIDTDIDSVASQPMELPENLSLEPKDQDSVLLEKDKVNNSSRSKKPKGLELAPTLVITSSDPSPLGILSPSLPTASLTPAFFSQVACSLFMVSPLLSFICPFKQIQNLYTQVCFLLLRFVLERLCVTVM
# Outline: as §1
# ELF3 = biological target: T3, ELF3 (Homo sapiens, UniProt P78545 1-371); conditions: protein: recombinant; tags: N-terminal GST; dsDNA, one strand shown
# T3 sequence: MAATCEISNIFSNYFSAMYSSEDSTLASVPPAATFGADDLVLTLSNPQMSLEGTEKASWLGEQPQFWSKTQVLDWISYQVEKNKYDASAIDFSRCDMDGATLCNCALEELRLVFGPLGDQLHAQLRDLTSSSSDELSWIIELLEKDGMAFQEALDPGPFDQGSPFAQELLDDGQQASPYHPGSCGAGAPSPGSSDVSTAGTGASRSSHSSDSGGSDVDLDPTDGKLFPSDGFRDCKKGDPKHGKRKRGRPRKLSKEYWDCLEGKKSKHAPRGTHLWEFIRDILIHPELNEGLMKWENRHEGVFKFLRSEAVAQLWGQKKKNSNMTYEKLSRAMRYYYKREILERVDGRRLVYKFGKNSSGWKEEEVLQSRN
# Outline: as §1
# CRX = CRX (Homo sapiens, UniProt O43186 1-299); conditions: protein: recombinant; tags: N-terminal GST; dsDNA, one strand shown
# Outline: as §1
# ETV1 = ETV1 (Homo sapiens, UniProt P50549 1-477); conditions: protein: recombinant; tags: N-terminal GST; dsDNA, one strand shown
# Outline: as §1
# ERF = biological target: T4, ERF (Homo sapiens, UniProt P50548 1-548); conditions: protein: recombinant; tags: N-terminal GST; dsDNA, one strand shown
# T4 sequence: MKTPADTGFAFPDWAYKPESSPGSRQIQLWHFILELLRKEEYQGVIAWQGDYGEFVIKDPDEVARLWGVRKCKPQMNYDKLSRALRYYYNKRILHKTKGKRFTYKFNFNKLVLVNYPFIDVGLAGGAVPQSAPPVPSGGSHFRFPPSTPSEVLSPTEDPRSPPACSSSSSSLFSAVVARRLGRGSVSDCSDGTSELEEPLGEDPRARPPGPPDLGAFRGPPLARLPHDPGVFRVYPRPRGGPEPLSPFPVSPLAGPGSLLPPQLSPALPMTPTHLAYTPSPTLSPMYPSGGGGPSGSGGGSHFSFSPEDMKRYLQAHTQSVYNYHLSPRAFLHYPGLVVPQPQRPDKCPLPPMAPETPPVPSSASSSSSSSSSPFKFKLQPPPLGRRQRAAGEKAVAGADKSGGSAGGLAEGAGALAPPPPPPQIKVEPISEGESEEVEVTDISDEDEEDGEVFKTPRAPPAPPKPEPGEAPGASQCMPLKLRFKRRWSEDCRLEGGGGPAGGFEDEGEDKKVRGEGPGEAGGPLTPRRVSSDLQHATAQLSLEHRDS
# Outline: as §1
# ETS2 = biological target: T5, ETS2 (Homo sapiens, UniProt P15036 1-469); conditions: protein: recombinant; tags: N-terminal GST; dsDNA, one strand shown
# T5 sequence: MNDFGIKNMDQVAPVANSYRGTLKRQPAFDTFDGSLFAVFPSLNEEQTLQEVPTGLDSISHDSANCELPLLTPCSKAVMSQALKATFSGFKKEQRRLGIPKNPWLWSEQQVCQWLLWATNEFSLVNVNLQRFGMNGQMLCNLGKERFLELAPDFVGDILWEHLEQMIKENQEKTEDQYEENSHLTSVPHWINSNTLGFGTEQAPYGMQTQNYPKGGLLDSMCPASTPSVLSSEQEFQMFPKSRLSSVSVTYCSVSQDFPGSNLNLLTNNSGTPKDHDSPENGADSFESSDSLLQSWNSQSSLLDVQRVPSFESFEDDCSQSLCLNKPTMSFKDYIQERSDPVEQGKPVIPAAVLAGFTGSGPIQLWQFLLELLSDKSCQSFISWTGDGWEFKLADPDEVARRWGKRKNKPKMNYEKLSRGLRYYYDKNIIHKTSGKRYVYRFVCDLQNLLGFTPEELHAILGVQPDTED
# Outline: as §1
# SPDEF = biological target: T6, SPDEF (Homo sapiens, UniProt O95238 1-335); conditions: protein: recombinant; tags: N-terminal GST; dsDNA, one strand shown
# T6 sequence: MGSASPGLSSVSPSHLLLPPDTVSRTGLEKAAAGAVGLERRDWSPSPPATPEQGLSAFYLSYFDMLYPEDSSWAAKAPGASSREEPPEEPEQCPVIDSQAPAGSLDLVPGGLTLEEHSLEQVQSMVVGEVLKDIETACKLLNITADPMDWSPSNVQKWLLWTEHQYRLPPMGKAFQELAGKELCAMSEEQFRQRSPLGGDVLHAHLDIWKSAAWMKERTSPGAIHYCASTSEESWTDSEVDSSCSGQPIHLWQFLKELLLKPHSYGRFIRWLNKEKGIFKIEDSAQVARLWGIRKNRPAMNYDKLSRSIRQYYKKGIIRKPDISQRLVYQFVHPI
# Outline: as §1
# ETV3 = biological target: T7, ETV3 (Homo sapiens, UniProt P41162-2 1-143); conditions: protein: recombinant; tags: N-terminal GST; dsDNA, one strand shown
# T7 sequence: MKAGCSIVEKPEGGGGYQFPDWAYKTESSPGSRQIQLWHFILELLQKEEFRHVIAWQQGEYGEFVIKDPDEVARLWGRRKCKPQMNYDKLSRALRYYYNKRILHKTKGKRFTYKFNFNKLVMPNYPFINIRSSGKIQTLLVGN
# Outline: as §1
# SPIC = biological target: T8, SPIC (Homo sapiens, UniProt Q8N5J4 1-248); conditions: protein: recombinant; tags: N-terminal GST; dsDNA, one strand shown
# T8 sequence: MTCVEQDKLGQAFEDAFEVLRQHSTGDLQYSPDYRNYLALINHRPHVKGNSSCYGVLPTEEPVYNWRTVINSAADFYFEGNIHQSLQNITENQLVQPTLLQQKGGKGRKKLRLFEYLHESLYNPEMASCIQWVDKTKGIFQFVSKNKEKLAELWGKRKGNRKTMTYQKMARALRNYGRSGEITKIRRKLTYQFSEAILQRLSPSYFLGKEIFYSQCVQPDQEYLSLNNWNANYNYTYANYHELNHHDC
# Outline: as §1
# ELF4 = ELF4 (Homo sapiens, UniProt Q99607 1-663); conditions: protein: recombinant; tags: N-terminal GST; dsDNA, one strand shown
# Outline: as §1
# ETV2 = biological target: T9, ETV2 (Homo sapiens, UniProt O00321 1-342); conditions: protein: recombinant; tags: N-terminal GST; dsDNA, one strand shown
# T9 sequence: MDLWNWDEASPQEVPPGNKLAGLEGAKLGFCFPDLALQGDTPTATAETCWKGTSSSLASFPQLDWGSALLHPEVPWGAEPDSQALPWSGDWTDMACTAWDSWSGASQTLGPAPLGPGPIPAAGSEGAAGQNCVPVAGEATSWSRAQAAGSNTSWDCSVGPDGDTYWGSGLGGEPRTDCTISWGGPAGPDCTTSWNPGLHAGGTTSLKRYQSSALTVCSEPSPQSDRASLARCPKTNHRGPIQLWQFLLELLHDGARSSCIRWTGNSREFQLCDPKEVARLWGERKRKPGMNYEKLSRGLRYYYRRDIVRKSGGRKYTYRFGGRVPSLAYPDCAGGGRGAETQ
# Outline: as §1
# ETV3L = biological target: T10, ETV3L (Homo sapiens, UniProt Q6ZN32 1-361); conditions: protein: recombinant; tags: N-terminal GST; dsDNA, one strand shown
# T10 sequence: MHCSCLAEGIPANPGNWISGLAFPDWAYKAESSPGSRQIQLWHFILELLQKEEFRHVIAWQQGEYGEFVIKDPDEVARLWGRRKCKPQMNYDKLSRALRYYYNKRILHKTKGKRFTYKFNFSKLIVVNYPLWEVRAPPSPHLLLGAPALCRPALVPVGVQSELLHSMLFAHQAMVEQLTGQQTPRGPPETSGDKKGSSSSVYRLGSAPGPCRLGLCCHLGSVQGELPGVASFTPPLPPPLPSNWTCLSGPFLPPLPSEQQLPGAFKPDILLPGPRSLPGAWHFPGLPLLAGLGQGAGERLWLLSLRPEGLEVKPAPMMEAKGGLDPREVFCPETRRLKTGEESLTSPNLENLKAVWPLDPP
# Outline: as §1
# ETV7 = biological target: T11, ETV7 (Homo sapiens, UniProt Q9Y603 1-341); conditions: protein: recombinant; tags: N-terminal GST; dsDNA, one strand shown
# T11 sequence: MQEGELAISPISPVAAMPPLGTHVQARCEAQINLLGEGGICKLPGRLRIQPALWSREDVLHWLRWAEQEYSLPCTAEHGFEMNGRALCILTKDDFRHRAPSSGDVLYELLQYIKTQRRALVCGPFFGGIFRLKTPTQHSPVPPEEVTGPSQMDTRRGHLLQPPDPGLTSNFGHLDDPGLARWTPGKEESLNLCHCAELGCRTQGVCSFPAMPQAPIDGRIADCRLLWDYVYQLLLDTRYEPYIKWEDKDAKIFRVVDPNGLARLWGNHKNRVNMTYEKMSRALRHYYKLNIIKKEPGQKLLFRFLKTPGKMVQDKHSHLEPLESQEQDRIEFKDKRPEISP
# Outline: as §1
# ELF5 = biological target: T12, ELF5 (Homo sapiens, UniProt Q9UKW6-2 1-255); conditions: protein: recombinant; tags: N-terminal GST; dsDNA, one strand shown
# T12 sequence: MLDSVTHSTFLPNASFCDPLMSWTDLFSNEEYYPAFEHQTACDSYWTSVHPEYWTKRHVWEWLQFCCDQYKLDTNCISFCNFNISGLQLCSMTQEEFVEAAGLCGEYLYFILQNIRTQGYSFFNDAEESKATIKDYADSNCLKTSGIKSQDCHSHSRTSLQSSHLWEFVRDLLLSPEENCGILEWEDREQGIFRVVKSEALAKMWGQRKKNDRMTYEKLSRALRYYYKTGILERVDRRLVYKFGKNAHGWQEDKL
# Outline: as §1
# ETV6 = ETV6 (Homo sapiens, UniProt P41212 1-452); conditions: protein: recombinant; tags: N-terminal GST; dsDNA, one strand shown
# Outline: as §1
# ETV5, sequence (P41161 whole entry): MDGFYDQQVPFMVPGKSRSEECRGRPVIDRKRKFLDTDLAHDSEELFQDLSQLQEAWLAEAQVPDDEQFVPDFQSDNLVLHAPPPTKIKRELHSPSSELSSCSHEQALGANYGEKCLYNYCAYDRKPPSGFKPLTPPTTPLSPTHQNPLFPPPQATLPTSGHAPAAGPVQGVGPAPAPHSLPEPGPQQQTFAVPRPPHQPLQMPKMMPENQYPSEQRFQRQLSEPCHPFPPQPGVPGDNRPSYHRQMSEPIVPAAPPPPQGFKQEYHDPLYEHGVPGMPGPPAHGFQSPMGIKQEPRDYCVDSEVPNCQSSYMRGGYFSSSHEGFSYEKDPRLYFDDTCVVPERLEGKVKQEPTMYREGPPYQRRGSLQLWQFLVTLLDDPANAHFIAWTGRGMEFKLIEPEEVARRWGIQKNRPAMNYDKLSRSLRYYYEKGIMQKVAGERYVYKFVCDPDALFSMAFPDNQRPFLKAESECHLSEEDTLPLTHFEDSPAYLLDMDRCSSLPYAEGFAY
# ETV1, sequence (P50549 whole entry): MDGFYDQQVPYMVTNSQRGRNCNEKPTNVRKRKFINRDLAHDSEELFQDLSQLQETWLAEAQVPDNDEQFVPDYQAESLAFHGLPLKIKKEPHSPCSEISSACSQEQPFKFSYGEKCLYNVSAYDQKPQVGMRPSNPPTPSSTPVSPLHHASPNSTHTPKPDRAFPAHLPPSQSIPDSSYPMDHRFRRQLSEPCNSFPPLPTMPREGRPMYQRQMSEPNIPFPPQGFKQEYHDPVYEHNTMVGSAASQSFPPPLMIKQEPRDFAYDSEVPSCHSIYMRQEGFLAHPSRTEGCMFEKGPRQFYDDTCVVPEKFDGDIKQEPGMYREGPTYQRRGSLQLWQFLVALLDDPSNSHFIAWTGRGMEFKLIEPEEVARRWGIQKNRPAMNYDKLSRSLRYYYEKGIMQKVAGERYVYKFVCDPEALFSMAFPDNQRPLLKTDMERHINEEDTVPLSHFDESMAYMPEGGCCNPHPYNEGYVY
# CRX, sequence (O43186 whole entry): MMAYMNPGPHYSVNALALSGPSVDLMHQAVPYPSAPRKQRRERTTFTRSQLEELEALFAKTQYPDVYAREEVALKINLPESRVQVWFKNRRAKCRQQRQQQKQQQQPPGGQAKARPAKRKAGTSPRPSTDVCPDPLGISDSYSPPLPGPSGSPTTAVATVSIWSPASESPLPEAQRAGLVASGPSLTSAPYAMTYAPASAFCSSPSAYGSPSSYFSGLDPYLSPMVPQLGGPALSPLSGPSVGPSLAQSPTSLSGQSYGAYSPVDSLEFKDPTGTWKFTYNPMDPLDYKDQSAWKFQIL
# ETV6, sequence (P41212 whole entry): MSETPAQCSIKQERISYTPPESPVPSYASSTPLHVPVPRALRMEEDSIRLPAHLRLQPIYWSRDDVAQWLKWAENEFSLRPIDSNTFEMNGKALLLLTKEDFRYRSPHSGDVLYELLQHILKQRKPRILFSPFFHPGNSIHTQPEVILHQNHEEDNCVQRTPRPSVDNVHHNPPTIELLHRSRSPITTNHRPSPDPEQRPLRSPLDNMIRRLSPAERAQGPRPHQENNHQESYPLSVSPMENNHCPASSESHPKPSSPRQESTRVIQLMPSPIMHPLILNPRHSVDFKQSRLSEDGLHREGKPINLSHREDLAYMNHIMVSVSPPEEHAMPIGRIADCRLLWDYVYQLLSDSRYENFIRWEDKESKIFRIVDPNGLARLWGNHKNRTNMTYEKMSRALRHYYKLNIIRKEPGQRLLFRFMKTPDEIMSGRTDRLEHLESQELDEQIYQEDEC
# ELF4, sequence (Q99607 whole entry): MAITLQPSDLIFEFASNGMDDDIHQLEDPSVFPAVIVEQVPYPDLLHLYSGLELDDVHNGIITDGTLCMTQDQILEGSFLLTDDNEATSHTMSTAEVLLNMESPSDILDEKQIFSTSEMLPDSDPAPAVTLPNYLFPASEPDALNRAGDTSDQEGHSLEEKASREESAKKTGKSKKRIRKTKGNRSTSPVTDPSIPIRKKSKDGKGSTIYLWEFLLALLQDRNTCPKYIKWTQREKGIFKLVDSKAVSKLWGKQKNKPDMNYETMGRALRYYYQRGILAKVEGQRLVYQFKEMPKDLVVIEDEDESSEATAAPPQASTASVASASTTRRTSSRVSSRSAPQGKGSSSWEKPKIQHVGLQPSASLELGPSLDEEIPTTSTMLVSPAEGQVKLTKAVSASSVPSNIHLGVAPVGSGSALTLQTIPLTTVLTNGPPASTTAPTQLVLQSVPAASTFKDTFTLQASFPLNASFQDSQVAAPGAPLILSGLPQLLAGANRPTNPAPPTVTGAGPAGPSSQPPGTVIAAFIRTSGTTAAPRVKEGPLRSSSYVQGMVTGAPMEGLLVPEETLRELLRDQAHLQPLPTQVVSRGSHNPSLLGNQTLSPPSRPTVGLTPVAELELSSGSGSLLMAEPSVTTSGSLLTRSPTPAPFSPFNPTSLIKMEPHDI
# HSF1, sequence (Q00613 whole entry): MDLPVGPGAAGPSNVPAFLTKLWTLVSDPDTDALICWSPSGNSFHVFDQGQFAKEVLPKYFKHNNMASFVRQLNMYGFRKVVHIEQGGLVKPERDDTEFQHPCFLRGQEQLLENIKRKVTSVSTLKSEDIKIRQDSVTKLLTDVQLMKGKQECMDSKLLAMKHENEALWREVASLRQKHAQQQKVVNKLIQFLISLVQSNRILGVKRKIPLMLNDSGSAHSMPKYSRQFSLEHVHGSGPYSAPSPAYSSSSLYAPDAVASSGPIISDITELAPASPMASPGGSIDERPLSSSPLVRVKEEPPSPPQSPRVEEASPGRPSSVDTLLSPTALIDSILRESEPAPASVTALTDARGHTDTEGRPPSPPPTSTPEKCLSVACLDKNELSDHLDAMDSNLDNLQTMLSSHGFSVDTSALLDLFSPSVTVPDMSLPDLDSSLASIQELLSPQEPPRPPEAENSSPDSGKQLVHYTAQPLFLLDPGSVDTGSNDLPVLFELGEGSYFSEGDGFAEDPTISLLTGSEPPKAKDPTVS
Sequence,binding signal (FEV),binding signal (ETV5),binding signal (HSF1),binding signal (ELK4),binding signal (ELF3),binding signal (CRX),binding signal (ETV1),binding signal (ERF),binding signal (ETS2),binding signal (SPDEF),binding signal (ETV3),binding signal (SPIC),binding signal (ELF4),binding signal (ETV2),binding signal (ETV3L),binding signal (ETV7),binding signal (ELF5),binding signal (ETV6)
GGCTTA,"1.08 fold enrichment (6-mer frequency, TF over GST control)","1.03 fold enrichment (6-mer frequency, TF over GST control)","2.04 fold enrichment (6-mer frequency, TF over GST control)","1.16 fold enrichment (6-mer frequency, TF over GST control)","1.14 fold enrichment (6-mer frequency, TF over GST control)","3.34 fold enrichment (6-mer frequency, TF over GST control)","1.11 fold enrichment (6-mer frequency, TF over GST control)","1.09 fold enrichment (6-mer frequency, TF over GST control)","1.09 fold enrichment (6-mer frequency, TF over GST control)","1.09 fold enrichment (6-mer frequency, TF over GST control)","1.05 fold enrichment (6-mer frequency, TF over GST control)",,,,,,,
TACAGG,"1.23 fold enrichment (6-mer frequency, TF over GST control)","1.24 fold enrichment (6-mer frequency, TF over GST control)",,"1.26 fold enrichment (6-mer frequency, TF over GST control)","1.15 fold enrichment (6-mer frequency, TF over GST control)","1.08 fold enrichment (6-mer frequency, TF over GST control)","1.15 fold enrichment (6-mer frequency, TF over GST control)","1.1 fold enrichment (6-mer frequency, TF over GST control)","1.08 fold enrichment (6-mer frequency, TF over GST control)","1.39 fold enrichment (6-mer frequency, TF over GST control)","1.18 fold enrichment (6-mer frequency, TF over GST control)","1.2 fold enrichment (6-mer frequency, TF over GST control)","1.14 fold enrichment (6-mer frequency, TF over GST control)","1.15 fold enrichment (6-mer frequency, TF over GST control)","1.27 fold enrichment (6-mer frequency, TF over GST control)","1.12 fold enrichment (6-mer frequency, TF over GST control)","1.22 fold enrichment (6-mer frequency, TF over GST control)","1.19 fold enrichment (6-mer frequency, TF over GST control)"
